The values below come from PubChem BioAssay.

Results filed as inconclusive are left out. Active and inactive are the calls of the source. Unless noted, cut-off not given; nearly all actives show AC50 up to about 26 µM.

The term AC50 denotes the concentration giving half of the maximal activity seen. The term IC50 denotes the concentration at which inhibition is half-maximal.

Experiment [1] in a line: viability loss in pontine glioma line – cell-based, SU-DIPG-XVII, MIPE5.0, CellTiter-Glo, qHTS, dose response (AID 1347060).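 On AC50: cells exposed to compound for 48 hours before viability readout.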 Particulars: CellTiter-Glo ATP luminescence. Background: ATP-based viability assays read luminescence as a measure of living cells.
A short description of experiment [2]: viability loss in pontine glioma line – cell-based, SU-DIPG-XIII, MIPE4.0, CellTiter-Glo, qHTS, dose response (AID 1347061; cut-off not given, nearly all actives have AC50 up to about 37 µM;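 further: cells exposed to compound for 48 hours before readout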). Particulars: CellTiter-Glo ATP luminescence.
Experiment [3] can be described thus: viability loss in pontine glioma line – cell-based, JHH-DIPG-1, MIPE4.0, CellTiter-Glo, qHTS, dose response (AID 1347062; cut-off not given, nearly all actives have AC50 up to about 27 µM;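 on AC50: cells exposed to compound for two days before readout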). Particulars: JHH-DIPG-1 viability, CellTiter-Glo ATP luminescence.
Experiment [4] in a line: viability loss in pontine glioma line – cell-based, SU-DIPG-IV, MIPE4.0, CellTiter-Glo, qHTS, dose response (AID 1347063; cut-off not given, nearly all actives have AC50 up to about 30 µM;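 further: compound exposure lasted 48 hours before the viability readout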). As to conditions: CellTiter-Glo ATP luminescence.
Experiment [5] is described as follows: viability loss in pontine glioma line – cell-based, SU-DIPG-XXV, MIPE5.0, CellTiter-Glo, qHTS, dose response (AID 1347065).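 Further: cells exposed to compound for 48 hours before ATP readout.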 Particulars: CellTiter-Glo ATP luminescence.
A short description of experiment [6]: JHH-DIPG-1 glioma cell viability, MIPE5.0 library, CellTiter-Glo luminescence, qHTS (AID 1347067).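 Further: cells exposed to compound for 48 hours before readout.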 Particulars: JHH-DIPG-1 glioma viability, CellTiter-Glo ATP luminescence.
Experiment [7] in a line: growth inhibition of DIPG cells – cell-based, MIPE5.0 library, qHTS (AID 1347068; cut-off not given, nearly all actives have IC50 up to about 30 µM;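 on IC50: cells exposed to compound for 48 hours before viability readout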). Particulars: SU-DIPG-XXV viability. On the technique in general: Quantitative high-throughput screening tests each substance at several concentrations.
Experiment [8] is described as follows: growth inhibition of DIPG cells – cell-based, MIPE4.0 library, CellTiter-Glo luminescence, qHTS (AID 1347066; cut-off not given, nearly all actives have AC50 up to about 30 µM;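 further: cells exposed to compound for 48 hours before readout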). As to conditions: SU-DIPG-VI viability, CellTiter-Glo ATP luminescence.
A short description of experiment [9]: MELAS cybrid and Rieske KO viability enhancers – cell-based, MELAS cybrids, Rieske KO mouse fibroblasts, CellTiter-Glo, primary screen (AID 1508586;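 active means mean z-score across replicates of 1.96 or higher in either the MELAS or the Rieske mutant cell line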;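 further: z relative to plate mean and SD of compound and empty wells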). Particulars: low glucose.
A short description of experiment [10]: viability loss with induced miR-34 in A549 – imaging, A549 dox-inducible miR-34, nuclei and caspase counts, primary screen (AID 1347080;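 active means compounds whose cell count with miR-34 switched on is under 0.7 times the count with it off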). Particulars: A549 miR-34 inducible, Hoechst nuclei count, 48 h.
Where [11] appears, read: MELAS cybrid survival, CellTiter-Glo 48 h, stronger effect = higher value.
Where [12] appears, read: Rieske KO mouse fibroblast survival, CellTiter-Glo 72 h.

With `COC1CCC(N(C(=O)C2CCC(C)CC2)c2cc(C3=CCCCC3)sc2C(=O)O)CC1` (stereo unspecified), the compound was called inactive in [1], in [2], in experiment [3], in experiment [4], in [5] and in experiment [6]. Besides, the result in experiment [7] was inactive.
For `NC[C@H]1O[C@H](O[C@@H]2[C@H](O)[C@@H](O[C@H]3O[C@H](CO)[C@@H](O)[C@H](N)[C@H]3O)[C@H](N)C[C@@H]2N)[C@H](O)[C@@H](O)[C@@H]1O`, the compound was classed as inactive in experiment [1], in [2], in experiment [3], in [4], in experiment [5] and in [8]. The compound was classed as inactive in [6] and in experiment [7].
In the case of `Cc1nc2cnc3ccc(C#Cc4cccnc4)cc3c2n1-c1ccc(C(C)(C)C#N)cc1`, the concentration at half-maximal activity (AC50) was 468 nM (active) in experiment [1]; 590 nM (active) in experiment [2]; 166 nM (active) in experiment [3]; 29.6 nM (active) in [4]; 209 nM (active) in experiment [5]; 1180 nM (active) in experiment [8]. For the same compound, the AC50 in experiment [6] is 1660 nM (active). Moreover, the half-maximal inhibitory concentration (IC50) in experiment [7] was 2630 nM (active).
Take `CC(C)Nc1cc(C(F)(F)F)cc2nc(NC(=O)c3cccnc3)nn12`: the result in [1], in [2], in experiment [3], in experiment [4], in [5] and in experiment [8] was inactive. Besides, the outcome in [6] and in [7] was inactive.
`CC[C@H](/C=C/[C@@H](C)[C@H]1CC[C@H]2[C@@H]3CC=C4C[C@@H](O)CC[C@]4(C)[C@H]3CC[C@]12C)C(C)C`: the call in experiment [1], in [2], in experiment [3], in experiment [4], in experiment [5] and in experiment [8] was inactive. In addition, the compound was classed as inactive in experiment [6] and in experiment [7].
For `CC1(C)O[C@@H]2C[C@H]3[C@@H]4CCC5=CC(=O)C=C[C@]5(C)[C@H]4[C@@H](O)C[C@]3(C)[C@]2(C(=O)CO)O1`, the result in experiment [1], in experiment [2], in [3], in experiment [4], in experiment [5] and in experiment [8] was inactive. Further, in [7], the call was inactive. The z-score is -0.574 (inactive) in experiment [9] (setting [11]) and 0.349 in experiment [9] (setting [12]).
In the case of `O=C(O)c1ccc(Nc2ncc3c(n2)-c2ccc(Cl)cc2C(c2c(F)cccc2F)=NC3)cc1`, the figures for the AC50 in experiment [1], in [5] and in experiment [6] were 4170 nM (active), 372 nM (active) and 16600 nM (active), respectively. In addition, the outcome in experiment [2], in experiment [3], in experiment [4] and in experiment [8] was inactive. For the same compound, the fold change is 0.96 (inactive) in [10] (stronger effect = lower value, cell number ratio, induced over uninduced) and 0.787 in experiment [10] (measured here: relative caspase fold change +Dox/-Dox). In addition, the cell count in experiment [10] (measured here: total cells with miR-34 induction, stronger effect = lower value) was 2100; in [10] (measured here: total cells without miR-34 induction), 2190. Besides, the z-score in experiment [9] (setting [11]) was -0.524 (inactive); in [9] (setting [12]), 0.65.
